Data on 13 molecules can be found in PubChem BioAssay.

Assay [1] deals with Human papillomavirus type 1a protein E7 (residues 44-93). Put plainly: small molecules binding HPV E7 44-93 – biochemical, small-molecule microarray, residues 44-93, 635 nm fluorescence, primary screen (AID 1108).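 Note: E7 fragment applied at 1 µg/mL in TBST for 1 h at 4 C; score combines spot fluorescence with its signal to noise ratio.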 Conditions: fluorescence 635 nm, higher = more signal.
The nature of assay [2]: hepatitis C replication reporter changes, two-sided – Huh7 cells, luciferase reporter, HCV replication inhibitor project, primary screen (AID 1109).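 Note: huh7 hepatoma cells harbouring a luciferase neomycin HCV replicon reporter; luciferase luminescence as measure of HCV replicon replication; test concentration not given here.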 Conditions: Huh7 HCV replicon luciferase reporter, 48 h; higher = more signal. In general terms: A reporter such as luciferase makes a cellular process visible.
In assay [3] the target is Left-right determination factor 2 (Homo sapiens) (UniProt O00292). Briefly: small molecules binding LEFTY2 protein – biochemical, small-molecule microarray, 635 nm fluorescence scan, primary screen (AID 1110). Conditions: higher = more signal.
The target of assay [4] is Calmodulin-1 (Homo sapiens) (UniProt P0DP23). Put plainly: small molecules binding calmodulin-1 with EGTA – biochemical, small-molecule microarray, Cy5-labelled CALM1, profiling panel (AID 1111).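 Note: labelled calmodulin applied in Tris saline Tween buffer holding calcium plus EGTA and DTT.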 The following applies: Cy5-CALM1 binding fluorescence, higher = more signal.
The target is the same in assay [5]. Put plainly: small molecules binding Ca-loaded calmodulin-1 – biochemical, small-molecule microarray, Cy5-labelled CALM1, plus calcium, artefact control for SMM control-protein annotation, profiling panel (AID 1112).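 Note: score merges spot fluorescence with signal to noise from triplicate slides.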 The following applies: Cy5-CALM1 binding fluorescence, higher = more signal.
A short description of assay [6]: probe aWnt5a binding to arrayed compounds – biochemical, biotinylated probe, 635/667 nm fluorescence, primary screen (AID 1113).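 Note: score merges 667 nm fluorescence intensity with signal-to-noise per printed feature.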 Conditions: small-molecule microarray, higher = more signal.
The nature of assay [7]: probe aShh binding to arrayed compounds – biochemical, biotinylated probe, 635/667 nm fluorescence, primary screen (AID 1114).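 Note: probe is biotin-labelled aShh protein from a stem cell growth factor screen; measures binding of labelled protein to compounds printed on the slide; score merges feature fluorescence at 667 nm with signal-to-noise.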 Conditions: small-molecule microarray, higher = more signal.
The nature of assay [8]: probe aNog binding to arrayed compounds – biochemical, biotinylated probe, 635/667 nm fluorescence, primary screen (AID 1115).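 Note: probe is biotinylated aNog protein used at 0.15 µg/mL for 1 h at 4 C; z-score combines 667 nm fluorescence of each spot with its signal to noise.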 Conditions: small-molecule microarray, higher = more signal.
The target of assay [9] is Torsin-1A-interacting protein 1 (Homo sapiens) (UniProt Q5JTV8). Briefly: compound microarray binding of lysate hLAP1 – cell lysate, small-molecule microarray, COS7 lysate, 635/667 nm fluorescence, primary screen (AID 1116). The following applies: 635 nm fluorescence, higher = more signal.
In assay [10] the target is Alpha-bungarotoxin (Bungarus multicinctus) (UniProt P60615). Put plainly: compounds binding labelled alpha-BTX control protein – biochemical, small-molecule microarray, Alexa647 label, 635/667 nm fluorescence, artefact control for SMM control protein annotation, profiling panel (AID 1117). The following applies: alpha-BTX-A647 binding fluorescence, higher = more signal.
Alpha-bungarotoxin (Bungarus multicinctus), sequence (P60615 whole entry, looked up): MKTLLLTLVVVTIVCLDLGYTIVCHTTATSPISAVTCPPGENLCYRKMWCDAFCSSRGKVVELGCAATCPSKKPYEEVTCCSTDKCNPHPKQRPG

Torsin-1A-interacting protein 1 (Homo sapiens), sequence (Q5JTV8 whole entry, looked up): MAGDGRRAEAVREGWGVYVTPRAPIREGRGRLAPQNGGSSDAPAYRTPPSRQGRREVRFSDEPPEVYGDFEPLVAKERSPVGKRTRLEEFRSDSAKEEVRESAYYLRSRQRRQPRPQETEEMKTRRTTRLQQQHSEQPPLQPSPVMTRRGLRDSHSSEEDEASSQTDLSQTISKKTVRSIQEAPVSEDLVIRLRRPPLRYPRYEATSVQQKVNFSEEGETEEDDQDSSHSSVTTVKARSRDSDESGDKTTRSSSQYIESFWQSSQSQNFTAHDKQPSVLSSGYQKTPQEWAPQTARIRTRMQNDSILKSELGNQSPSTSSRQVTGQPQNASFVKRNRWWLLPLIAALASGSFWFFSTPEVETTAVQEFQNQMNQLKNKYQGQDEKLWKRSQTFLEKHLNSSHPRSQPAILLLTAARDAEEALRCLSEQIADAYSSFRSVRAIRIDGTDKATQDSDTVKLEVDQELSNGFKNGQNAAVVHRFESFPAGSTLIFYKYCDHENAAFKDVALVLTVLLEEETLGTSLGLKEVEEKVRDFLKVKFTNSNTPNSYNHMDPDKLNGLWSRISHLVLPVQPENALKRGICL
Left-right determination factor 2 (Homo sapiens), sequence (O00292 whole entry, looked up): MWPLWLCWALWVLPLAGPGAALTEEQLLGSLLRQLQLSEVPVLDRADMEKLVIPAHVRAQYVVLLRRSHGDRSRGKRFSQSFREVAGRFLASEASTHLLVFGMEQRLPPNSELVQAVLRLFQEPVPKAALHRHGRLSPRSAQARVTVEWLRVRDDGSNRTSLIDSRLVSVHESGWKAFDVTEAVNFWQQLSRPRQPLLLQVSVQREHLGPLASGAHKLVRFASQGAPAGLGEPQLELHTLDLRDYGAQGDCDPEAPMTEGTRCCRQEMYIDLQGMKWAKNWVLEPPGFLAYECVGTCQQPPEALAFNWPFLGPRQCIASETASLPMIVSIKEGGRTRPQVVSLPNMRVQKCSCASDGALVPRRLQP

As for `CC(=O)OC[C@H]1O[C@H](CC=NO[C@@H](C)c2cc(-c3c(C)cc(C)cc3C)no2)C=C[C@@H]1OC(C)=O`, the composite z-score is -0.0612 in [1]; -0.111 in assay [3]; -0.176 in assay [4]; 0.0084 in assay [5]; -0.208 in assay [6]; -0.223 in [7]. Further, the composite z-score in assay [8] was -0.135; in [9], -0.502; in assay [10], 0.753. Moreover, the z-score in assay [2] is -0.83.
For `CO[C@@H]1COC(=O)[C@H](COCc2ccccc2)NC(=O)CC=C[C@@H](C)[C@H](OC)COC(=O)[C@@H](C)NC(=O)CC=C[C@H]1C`, the composite z-score is -0.747 in assay [1]; 0.583 in assay [3]; -1.78 in assay [4]; -2.61 in assay [5]; -0.18 in assay [6]; 0.0062 in [7]. In addition, the composite z-score in assay [8] is -0.643; in assay [9], 0.343; in assay [10], -1.31. The same molecule showed a z-score in [2] of -0.536.
Consider `CO[C@@H](C1CCCCC1)[C@@H](C)[C@H](OCc1cccc(Br)c1)[C@@H](C)CO`, for which the composite z-score in assay [1] is -0.18; in assay [3] it was 0.481; in [4] it was -0.434; in [5] it was 0.318; in assay [6] it was -0.139; in [7], -0.0709. In addition, the values for the composite z-score in assay [8], in [9] and in [10] were 0.0649, 0.0682 and -0.378, respectively. Also, the z-score in assay [2] is -1.88.
For the molecule `C#CCCCON=C1C[C@@H](O)[C@@H](O)[C@@H]2[C@@H]3C(=O)N(C[C@@H]4CCCO4)C(=O)[C@@H]3CC[C@H]12`, the composite z-score in assay [1] was 0.592; in assay [3], 0.397; in assay [4], 0.256; in assay [5] it was -0.0973; in [6] it was -0.096; in [7], -0.2. Besides, the results for the composite z-score in assay [8], in [9] and in assay [10] were -0.462, 0.742 and 0.355, respectively. Besides, the z-score in assay [2] was found to be 0.403.
Regarding `CC#CCOCCC=C1c2ccccc2[C@@H](OC)[C@@H]1C`, the composite z-score in assay [1] is -1.14; in assay [3], 0.0778; in assay [4], -1.06; in [5], -1.18; in [6], -0.0977; in assay [7], -0.138. Further, the composite z-score was -0.209 in assay [8], 0.139 in [9] and -0.0725 in assay [10]. The molecule further came in with a z-score in assay [2] of -0.692.
As for `CC(C)[C@@H](OCc1ccccc1)[C@H](C)CON=C1[C@H]2CCn3c(=O)n(-c4ccccc4)c(=O)n3[C@H]2[C@H](O)[C@@H]2O[C@H]12`, the composite z-score in [1] is 0.416; in [3], 0.677; in [4] it was -0.404; in assay [5], -0.366; in assay [6], -0.147; in assay [7] it was -0.134. For the same molecule, the figures for the composite z-score in [8], in [9] and in assay [10] were -0.124, -0.005 and 0.251, respectively. Further, the z-score in [2] is -4.23.
For `O=C(NN=C1C[C@@H](O)[C@@H](O)[C@@H]2[C@@H]3C(=O)N(Cc4ccccc4)C(=O)[C@@H]3CC[C@H]12)OCc1ccccc1`, the composite z-score in [1] is -0.401; in assay [3], 0.524; in assay [4], -0.293; in assay [5] it was -0.406; in assay [6] it was -0.124; in assay [7], -0.2. Also, the composite z-score is 0.0313 in assay [8], 0.305 in assay [9] and -0.016 in assay [10]. In assay [2], this molecule had a z-score of 0.0011.
Consider `CON=C(C)CCC(=O)OC[C@H]1O[C@H](C#Cc2ccccc2)C=C[C@@H]1Oc1ccc(C)cc1`, for which the composite z-score in assay [1] is 0.247; in [3] it was 0.395; in assay [4] it was -0.118; in assay [5] it was -0.545; in [6], -0.0924; in assay [7] it was -0.0709. Further, the composite z-score in assay [8] turned out to be 0.0369; in assay [9], 0.571; in assay [10], 0.35. In addition, the z-score in assay [2] was -3.53.
For `O=C(NN=C1C[C@@H](O)[C@@H](O)[C@@H]2[C@@H]3C(=O)N(c4ccc(F)cc4F)C(=O)[C@@H]3CC[C@H]12)OCc1ccccc1`, the composite z-score was 1.35 in assay [1]; 0.446 in assay [3]; 0.463 in assay [4]; -0.235 in [5]; -0.12 in assay [6]; -0.0192 in [7]. Further, the composite z-score in assay [8] was -0.406; in assay [9] it was 0.747; in assay [10], 0.555. This molecule displayed a z-score in assay [2] of -0.642.
Regarding `CCOC(=O)CCN1C(=O)[C@H]2[C@H]3[C@H](O)[C@H](O)CC(=NNC(=O)OCc4ccc(OC)cc4)[C@H]3CC[C@H]2C1=O`, the composite z-score in assay [1] is 0.451; in [3], 0.214; in assay [4] it was -0.211; in [5], -0.509; in [6] it was 0.0243; in assay [7], 0.0121. For the same molecule, the composite z-score in assay [8] was 0.0236; in assay [9] it was -0.176; in [10] it was 0.354. For the same molecule, in assay [2], the z-score is -2.44.
`CCOC(=O)[C@H](Cc1ccccc1)NC(=O)CCC1CC(OC(=O)NCc2ccc3c(c2)OCO3)CC2(CCCC(COC(=O)NCCCN3CCCC3=O)O2)O1` (stereo not given in full): the composite z-score was 1.35 in [1]; 0.56 in [3]; 0.972 in [4]; 0.356 in assay [5]; -0.0607 in [6]; -0.229 in assay [7]. Besides, the composite z-score in assay [8] is -0.0604; in assay [9] it was 0.799; in assay [10], 0.426. In assay [2], this molecule gave a z-score of -1.93.
Consider `CC(CCN1CCc2nc(-c3ccccc3)c(-c3ccccc3)cc2C1)=NO[C@H](C)c1cn([C@H](CO)Cc2ccccc2)nn1`, for which the composite z-score in assay [1] is -0.93; in assay [3] it was 0.332; in assay [4] it was 0.0521; in [5], 0.509; in [6], -0.0242; in assay [7], -0.16. The values for the composite z-score in [8], in assay [9] and in [10] were -0.0309, 0.34 and 1.2, respectively. For the same molecule, the z-score in [2] was -2.3.
Consider `COC(=O)[C@H](C)NC(=O)CCC1CC(OC(=O)NCCc2ccc(F)cc2)CC2(CCCC(COC(=O)NCCc3ccccc3OC)O2)O1` (stereo not given in full), for which the composite z-score in assay [1] is 1.35; in assay [3], 0.638; in assay [4] it was 0.48; in [5] it was -0.211; in assay [6], -0.0403; in assay [7], 0.0141. For the same molecule, the composite z-score was found to be 0.177 in assay [8], 0.195 in [9] and 0.434 in assay [10]. In assay [2], this molecule had a z-score of -0.466.
